Assay outcomes from PubChem BioAssay.
ADAM10 inh = inhibits human ADAM10. O14672. recombinant ADAM10, EDANS/DABCYL FRET peptide cleavage, 3 h. inhibition, % at 7 µM. 370,000 tested, 0.62% active. AID 720582;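 active means inhibition above a per-campaign cutoff equal to the mean of compounds falling between control-based bounds plus 3 SD, cut at about 20% in these data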
rCAG binder = r(CAG) repeat RNA binding; TO-PRO-1 dye displacement fluorescence; inhibition, % at 3 µM; AID 651821; 370,000 tested, 1.3% active;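 active means inhibition above the plate cutoff, the mean of all test compounds on that plate plus 3 SD, cut at about 35% in these data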;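 further: higher means more dye released from RNA so lower well fluorescence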
ADAM17 inh = inhibits human ADAM17; P78536; recombinant ADAM17, EDANS/DABCYL FRET peptide cleavage; inhibition, % at 6.95 µM; 370,000 tested, 0.83% active; AID 720648;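 active means inhibition above the mean of compounds lying between control limits plus 3 SD, set per campaign, cut at about 8.5% in these data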
AHR activator = human AHR activation | activation, % at 5 µM | P35869 | AHR-responsive luciferase reporter cells, luminescence | 320,000 tested, 2.5% active | AID 2796; in the data active means activation above about 47%
Target sequence (P35869 whole entry, looked up): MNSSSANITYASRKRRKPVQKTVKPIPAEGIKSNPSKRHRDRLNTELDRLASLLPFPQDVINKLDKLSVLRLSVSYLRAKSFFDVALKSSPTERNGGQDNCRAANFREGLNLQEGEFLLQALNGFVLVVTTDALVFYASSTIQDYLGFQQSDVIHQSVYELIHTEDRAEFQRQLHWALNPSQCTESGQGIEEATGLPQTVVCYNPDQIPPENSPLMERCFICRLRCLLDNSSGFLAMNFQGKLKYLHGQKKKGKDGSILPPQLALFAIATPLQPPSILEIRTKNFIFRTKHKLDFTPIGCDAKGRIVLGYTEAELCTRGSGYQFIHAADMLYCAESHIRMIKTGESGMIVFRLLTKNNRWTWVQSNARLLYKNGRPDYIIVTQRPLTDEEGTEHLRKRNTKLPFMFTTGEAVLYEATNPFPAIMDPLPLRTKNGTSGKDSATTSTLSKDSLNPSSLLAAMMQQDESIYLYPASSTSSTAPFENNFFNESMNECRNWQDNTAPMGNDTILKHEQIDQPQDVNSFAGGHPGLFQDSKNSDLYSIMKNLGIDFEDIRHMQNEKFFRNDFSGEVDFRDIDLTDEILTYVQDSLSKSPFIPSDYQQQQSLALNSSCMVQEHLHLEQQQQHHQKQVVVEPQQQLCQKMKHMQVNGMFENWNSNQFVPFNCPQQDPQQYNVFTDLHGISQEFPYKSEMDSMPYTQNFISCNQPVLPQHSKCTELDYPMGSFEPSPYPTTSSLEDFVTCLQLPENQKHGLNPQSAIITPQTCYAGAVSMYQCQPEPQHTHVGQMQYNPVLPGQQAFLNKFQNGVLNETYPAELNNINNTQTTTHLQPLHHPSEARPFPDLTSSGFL
NR3A LBD binder = modulates the human NR3A ligand-binding domain; NR3A LBD differential scanning fluorimetry, Tm shift; 0% = protein alone, 100% = glycine-bound protein; Tm shift relative to glycine control, % at 25 µM; 340,000 tested, 2.5% active; AID 1259313;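 active means melting temperature shift of at least 10% of the positive control shift, at one fixed dose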
KLK7 zymogen act = proKLK7 (human) activation, primary screen | activation, % at 7 µM | 370,000 tested, 0.9% active | AID 652039 | purified proKLK7, EDANS-DABCYL substrate fluorescence; 100% is mature enzyme control, 0% vehicle;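 active means activation above the mean of all tested compounds plus 3 SD, computed per campaign excluding outliers beyond control limits, cut at about 13% in these data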
Numbers stand for hits; 0 = inactive; - = no result shown. Shown are actives, neighbours in structure and some others; about 7% of the full set was active somewhere.

SMILES	ADAM10 inh	rCAG binder	ADAM17 inh	AHR activator	NR3A LBD binder	KLK7 zymogen act
COc1cccc(/C=N/Nc2nc3ccccc3[nH]2)c1O	0	0	0	60	0	0
Cc1ccc2c(c1)N(CCCC(=O)NCc1c(F)cccc1F)C(=O)CO2	0	0	0	-	-	0
O=C(NCc1cccs1)c1ccc(CS(=O)Cc2ccc(Cl)cc2)o1 (configuration not stated)	0	0	0	-	-	0
Cc1ccc(NC(=O)c2ccccc2)cc1	0	0	0	0	0	0
COCCN1Cc2cc(C(=O)OC)c3c(c2C1=O)c1cc(OC)ccc1n3S(C)(=O)=O	0	0	0	-	-	0
Cc1c(-c2cc(Br)ccc2O)nc2cc3c(cc2c1C)OCO3	0	0	0	63	0	0
CCOC(=O)C1Nc2ccccc2C2C(O)C(O)CC12 (configuration not stated)	0	43	0	0	0	0
CC(=O)Nc1sc2c(c1-c1cc3ccccc3o1)CCNC2	0	-	0	-	-	-
COc1cccc(NC(=O)Nc2ccccc2Br)c1	0	0	0	0	0	0
c1ccc(-c2nc3ccccn3c2NCc2ccc3c(c2)OCO3)cc1	0	0	0	69.7	0	0
C=CCn1c(SCC(=O)Nc2ccccc2-c2ccccc2)nnc1-c1ccccc1	0	0	0	-	-	0
Cc1nc2c(C(=O)NCc3ccc(F)cc3)c[nH]n2c(=O)c1Cl	0	46	0	0	0	0
Cc1ccc(CNc2ccc3c(c2)nc(C)n3C)cc1	0	0	0	56.8	0	0
O=C(Oc1ccc(/C=N/NC(=O)c2ccccc2O)cc1)c1ccccc1	0	0	0	0	13	0
C#CCN1C(=O)[C@]2(OC[C@@H]3Cc4ccccc4[C@@H]3C=C2C)c2ccccc21	0	0	0	-	-	0
COn1c(-c2ccccc2)nc2ccc(Cl)cc21	0	0	0	0	0	0
Cc1ccc(C(=O)Nc2sc(C)c(C)c2C(=O)c2ccccc2)cc1	0	0	0	0	20	0
Cc1cccc(C2=NN(c3ccc(Br)cc3)[C@@H](C(=O)N3CCOC3=O)[C@@H]2c2ccccc2)c1	-	-	-	-	15	-
CCc1ccc(/C(C)=N\Nc2ccc([N+](=O)[O-])cc2)cc1	0	0	0	0	0	0
C/C(=N/Nc1ccnc2cc(Cl)ccc12)c1ccc(O)cc1	0	0	0	56	14	0
Cc1ccccc1NC(=O)c1ccc(NS(=O)(=O)c2cc(C(C)(C)C)cc(C)c2C)cc1	0	0	0	0	13	0
O=C(O)c1cc(Cl)c(Cl)cc1C(=O)Nc1cccc2cccnc12	0	0	0	0	0	0
CCOc1ccc2ccccc2c1/C=N/NC(=O)c1cc(C)[nH]n1	0	0	0	0	0	0
O=C(Nc1ccccc1OC(F)F)c1oc2ccccc2c1COc1ccccc1	0	0	0	49	0	0
COCC(=O)N(C)[C@H]1C[C@H]2c3[nH]c4c(-c5ccc6c(c5)OCO6)cccc4c3CCN2C(=O)[C@H]1[C@H](C)O	0	0	0	-	-	0
SMILES	ADAM10 inh	rCAG binder	ADAM17 inh	AHR activator	NR3A LBD binder	KLK7 zymogen act
O=C(Nc1cccc(C(F)(F)F)c1)c1cc2c(s1)-c1ccccc1OC2	0	0	0	0	37	0
CCN(CC)Cc1c(NC(=O)c2ccccc2)sc(C)c1C	0	0	0	65	0	0
COc1cccc(CNC(=O)[C@H]2CCCN2C(=O)[C@H]2CCCN2C(=O)c2ccc(F)c(C(F)(F)F)c2)c1	0	0	0	-	-	0
O=S(=O)(c1ccccc1)N(c1ccccc1)S(=O)(=O)c1ccccc1	0	0	0	-	11	0
O=C(CSc1nc(-c2cccs2)cc(C(F)(F)F)n1)Nc1cc(OCC(F)(F)F)cc([N+](=O)[O-])c1	0	0	0	0	14.6	0
CCN1CCN(C2=C(NS(=O)(=O)c3ccc(NC(C)=O)cc3)C(=O)c3ccccc3C2=O)CC1	0	0	0	0	14.5	0
O=C(NCC1COCCO1)C1CCN(S(=O)(=O)c2cccc3ccccc23)CC1 (configuration not stated)	0	0	0	-	-	0
COC(=O)[C@]12C[C@H](CC(=O)NCCC(C)C)C(=O)N(Cc3ccc4c(c3)OCO4)C1=C[C@H](COCc1ccccc1)O[C@@H]2C	0	0	0	-	-	0
N#Cc1cccc(NC(=O)CNc2cc(S(=O)(=O)N3CCOCC3)ccc2N2CCCC2)c1	0	0	0	-	0	0
CCOC(=O)N1CCC(N2C(=O)c3ccc(C(=O)O)cc3C2=O)CC1	0	0	0	0	0	0
Cc1cc(NS(=O)(=O)C2CCN(C(=O)Cc3ccc(Cl)c(Cl)c3)CC2)no1	0	0	0	-	-	0
CCOc1cc(C)nc(NCc2ccccc2)n1	0	0	0	0	0	0
COc1ccc(C(=O)Nc2nc(C)c3cc4c(cc3n2)OCO4)cc1	0	0	0	0	0	0
Cc1ccc(C)c(NC(=O)Nc2ccc3c(c2)OCO3)c1	0	0	0	63.7	0	0
O=[N+]([O-])c1cccc2ccc(/C=C/c3ccc(Cl)cc3)nc12	0	0	0	61.9	21.3	0
O=C(Nc1ccc([N+](=O)[O-])cc1Cl)c1cccc([N+](=O)[O-])c1	0	0	0	-	-	0
COc1ccc(/C=C/C(=O)NC(=S)Nc2ccc(Br)cn2)cc1	0	0	0	0	25	0
O=C(CSc1nc2ccccc2s1)Nc1ccc(Cl)c(C(=O)O)c1	0	0	0	0	0	0
Cc1cc(NS(=O)(=O)c2ccc(NC(=O)Nc3cccc(Cl)c3)cc2)no1	0	68	0	0	21	0
COc1ccc(C(=O)NC(=S)N2CC(C)OC(C)C2)cc1OC (configuration not stated)	0	0	0	0	12.2	0
CCOC(=O)[C@@]12CCC3=C1N(CCC3)C(=O)[C@H](CC(=O)NCC1CCCCC1)C2	0	0	0	-	-	0
COc1ccc(-c2nc(NC(=O)Cn3c(=O)oc4ccccc43)sc2C)cc1	0	0	0	70	0	0
Cc1c([N+](=O)[O-])c(C(=O)Nc2ccc3c(c2)OCCO3)nn1C	0	0	0	0	10	0
CC(C)(C)S(=O)(=O)N1Cc2cc(CO)ccc2[C@@H]1CCO	0	0	0	-	-	0
COc1cccc(-c2nn(C)c3sc(C(=O)N4CCN(c5ccccn5)CC4)cc23)c1	-	-	-	58	0	-
CCOC(=O)c1nc(NNC(=O)c2ccc([N+](=O)[O-])cc2)sc1C	0	36.8	0	0	0	0
N#C/C(=C\c1ccc(N2CCOCC2)c([N+](=O)[O-])c1)c1nc2ccccc2[nH]1	0	0	0	0	0	0
O=C(Nc1nc(-c2ccccn2)cs1)c1cc2ccccc2o1	0	0	0	0	0	0
CCN(CC)c1ncnc2c1[nH]c1ccccc12	0	0	0	65	0	0
